Test system: Vero E6 infected with SARS-CoV-2
Assay: inhibition of SARS-CoV-2 cytopathic effect; higher = more antiviral protection, active = above 15
Conditions: 48 h

Measured: inhibition of SARS-CoV-2 cytopathic effect

C=CC(=O)Nc1ccc2ncnc(Nc3ccc(OCc4cccc(F)c4)c(Cl)c3)c2c1
inactive: 1 nM -1.9% | 8.33 nM 1.55% | 100 nM -0.97% | 833.33 nM -0.61% | 10000 nM -3.89%

CCOC(=O)c1ccc(C#Cc2ccc3c(c2)C(C)(C)CCS3)nc1 [tazarotene]
inactive: 1 nM 0.41% | 8.33 nM 0.89% | 100 nM 1.7% | 833.33 nM 3.69% | 10000 nM 0.98%

CCN(CC)CCOCCOC(=O)C(CC)(CC)c1ccccc1 [oxelaidin]
inactive: 1 nM -3.54% | 8.33 nM 0.15% | 100 nM 0.38% | 833.33 nM -0.56% | 10000 nM 0.38%

CC1(C)CCC2=C(O1)c1ccccc1C(=O)C2=O [beta-lapachone]
inactive: 1 nM -0.31% | 8.33 nM 0.37% | 100 nM -2.74% | 833.33 nM -1.46% | 10000 nM 10.9%

CCOC(=O)[C@H](CCc1ccccc1)N[C@@H](C)C(=O)N1[C@H](C(=O)O)C[C@@H]2CCC[C@@H]21 [ramipril]
inactive: 1 nM -0.55% | 8.33 nM -0.01% | 100 nM -0.53% | 833.33 nM 5.34% | 10000 nM -2.38%

C[C@H](CCC(=O)O)[C@H]1CC[C@H]2[C@@H]3[C@@H](O)C[C@@H]4C[C@H](O)CC[C@]4(C)[C@H]3CC[C@]12C [ursodiol]
inactive: 1 nM 0.455% | 8.33 nM 1.77% | 100 nM 3.56% | 833.33 nM 1.38% | 10000 nM 0.145%

COc1ccccc1N1CCN(CC(O)COc2cc(OC)c(OC)c(OC)c2)CC1 (stereo not given) [enciprazine]
inactive: 1 nM 0.76% | 8.33 nM 1.14% | 100 nM 0.33% | 833.33 nM -0.53% | 10000 nM -2.4%

Cc1[nH]c(=O)c(C#N)cc1-c1ccc2nccn2c1 [olprinone]
inactive: 1 nM -2.15% | 8.33 nM 1.36% | 100 nM 0.52% | 833.33 nM 0.56% | 10000 nM -0.84%

Cc1cc(C)c(N)c(C#Cc2cccc(F)c2)n1
inactive: 1 nM 1.69% | 8.33 nM -1.37% | 100 nM 0.6% | 833.33 nM 3.1% | 10000 nM 1.98%

CCCN(CCC)C1Cc2cc(OC)c(OC)cc2C1
inactive: 1 nM -0.72% | 8.33 nM -0.86% | 100 nM -2.03% | 833.33 nM 0.79% | 10000 nM -2.36%

CN1CCC(=C2c3ccccc3Sc3ccccc32)CC1 [pimethixene]
inactive: 1 nM 1.38% | 8.33 nM 0.84% | 100 nM -0.63% | 833.33 nM -0.47% | 10000 nM -3.2%

CCC(C)(CN(C)C)OC(=O)c1ccccc1 (stereo not given) [amyleine]
inactive: 1 nM -1.14% | 8.33 nM 0.02% | 100 nM -0.24% | 833.33 nM -8.42% | 10000 nM -0.23%

CCCN1CCCC(c2cccc(O)c2)C1 (stereo in doubt) [preclamol]
inactive: 1 nM -0.2% | 8.33 nM -0.3% | 100 nM 0.42% | 833.33 nM 1.02% | 10000 nM -1.58%

Cc1cc(C)c(CNC(=O)c2cc(-c3ccc(N4CCN(C)CC4)nc3)cc3c2c(C)cn3C(C)C)c(=O)[nH]1
inactive: 1 nM -3.53% | 8.33 nM -2.54% | 100 nM -3.49% | 833.33 nM -2.29% | 10000 nM -3.02%

O=C(CCCN1CCN(c2ccccn2)CC1)c1ccc(F)cc1 [azaperone]
inactive: 1 nM 0% | 8.33 nM -7.58% | 100 nM -6.03% | 833.33 nM -5.15% | 10000 nM 0.26%

C[C@@H](O)[C@@H]1NC(=O)[C@H](CCCCN)NC(=O)[C@@H](Cc2c[nH]c3ccccc23)NC(=O)[C@H](Cc2ccccc2)NC(=O)[C@@H](NC(=O)[C@H](N)Cc2ccccc2)CSSC[C@@H](C(=O)N[C@H](CO)[C@@H](C)O)NC1=O [octreotide]
inactive: 1 nM 2.23% | 8.33 nM -0.63% | 100 nM -1.24% | 833.33 nM 3.26% | 10000 nM -1.58%

O=c1cc(N2CCOCC2)oc2c(-c3cccc4c3sc3ccccc34)cccc12
inactive: 1 nM 1.01% | 8.33 nM -0.44% | 100 nM 0.05% | 833.33 nM 8.27%
active: 10000 nM 36.8%

Cc1ccc(-c2c(-c3nn(C)c4ncnc(N5CC[C@H](N6CCCCC6)C5)c34)cnn2C)cc1
inactive: 1 nM -0.9% | 8.33 nM -0.84% | 100 nM 0.89% | 833.33 nM -2.4% | 10000 nM -0.65%
